PglD inh: inhibitors of Campylobacter jejuni PglD acetyltransferase. purified PglD enzyme, DTNB colorimetric CoA detection. inhibition, % at 12.5 µM. 360,000 tested, 0.098% active; in the data active = inhibition above about 16%, passing the limit was not always enough; inconclusive = no clear call, values can overlap the other calls
F508del corr: CFTR F508del correction in bronchial cells. CFBE cells, YFP halide quenching; stimulated with forskolin plus potentiator P3; % fluorescence drop versus neutral controls. activity (quench increase), % at 7.58 µM. 350,000 tested, 0.36% active. AID 720511;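 active = mean added fluorescence quench of at least 8% versus neutral control, with both replicates also reaching 8%; inconclusive = only one of the mean or replicate conditions met; inactive = mean below 8% and not both replicates reaching 8%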;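 note: cells transiently co-express mutant CFTR-F508del with the halide-sensitive YFP; corrector assay measuring rescue of mutant channel to the surface after 24 h compound exposure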
NSD2 HMT inh: blocks human histone methyltransferase NSD2; inhibition, % at 12.5 µM; AID 743445; NSD2 peptide methylation, AlphaScreen, 120 min; 310,000 tested, 0.54% active; O96028; in the data active = inhibition above about 50%
ALR H2O2 inh: human ALR oxidase inhibition via reduced H2O2; P55789; purified ALR, DTT oxidation, H2O2 HRP-luminol luminescence; inhibition, % (test concentration not listed); 290,000 tested, 3.8% active;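 active = mean replicate inhibition above about 79%, with every replicate also reaching it, limit read from the data; inconclusive = only one of the two criteria met; inactive = mean below limit and not every replicate reaching it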
Target sequence (P55789 whole entry, looked up): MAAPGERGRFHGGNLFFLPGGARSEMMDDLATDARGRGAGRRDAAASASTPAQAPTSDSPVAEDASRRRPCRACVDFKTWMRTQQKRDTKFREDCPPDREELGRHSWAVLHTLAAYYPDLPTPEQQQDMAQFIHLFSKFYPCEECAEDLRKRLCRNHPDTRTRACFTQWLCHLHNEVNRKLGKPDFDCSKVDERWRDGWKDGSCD
HIV Env fusion: blocks HIV Env-driven cell-cell fusion; HeLa-JRFL Env/CEM21 cell fusion, luciferase; inhibition, % at 12.3 µM; 360,000 tested, 1.1% active; AID 651610;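 active = mean replicate inhibition score of at least 50 and every replicate individually at or above 50; inconclusive = only one of the two criteria met; inactive = mean below 50 and not all replicates reaching 50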;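 note: 0% = plate neutral controls and 100% = maraviroc near 300 nM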
Casp6 inh: inhibitors of human caspase-6 | 350,000 tested, 0.53% active | P55212 | inhibition, % at 12.5 µM | AID 686996 | purified caspase-6, Z-VEID-R110 cleavage fluorescence;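 active = mean inhibition across replicates at least about 35%, with every replicate also reaching that limit, limit read from the data; inconclusive = only one of the two criteria met; inactive = neither criterion met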;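 note: 0% = median of neutral control wells and 100% = no fluorescence left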
Target sequence (P55212 24-179 limits assumed): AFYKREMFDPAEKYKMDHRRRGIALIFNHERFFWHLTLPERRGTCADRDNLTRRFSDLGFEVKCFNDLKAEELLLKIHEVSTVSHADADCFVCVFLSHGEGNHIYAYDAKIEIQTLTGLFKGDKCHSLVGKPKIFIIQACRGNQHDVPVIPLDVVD
Target sequence (P55212 194-293 limits assumed): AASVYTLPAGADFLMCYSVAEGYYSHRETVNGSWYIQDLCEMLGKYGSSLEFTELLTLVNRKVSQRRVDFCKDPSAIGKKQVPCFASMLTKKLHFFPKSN
Starred values were filed as active, the others as inactive; ? = inconclusive; . = no result shown; [ ] = another dose, or the depositor's remark. The list is not random: actives were taken first. Their share in the collection is about 4.1%.

SMILES	PglD inh	F508del corr	NSD2 HMT inh	ALR H2O2 inh	HIV Env fusion	Casp6 inh
O=C1CSC(c2ccc(F)cc2)N1c1ccccc1F (stereo not given)	4	.	-2	6	-3	-1
Cn1c(=O)[nH]c(=O)c2c1[nH]c(=S)n2Cc1ccc(Cl)cc1	-2	-1	.	99*	4	-5
CO[C@H]1CN(C)C(=O)c2ccc(NC(=O)c3ccc(F)cc3)cc2OC[C@@H](C)N(C(=O)CN(C)C)C[C@H]1C	.	1	.	.	.	.
COc1ccc(CCNC(=O)CS(=O)Cc2nc(-c3cccs3)oc2C)cc1OC (stereo not given)	-2	.	0	99*	-5	5
CN1CCc2[nH]c3ccc(C(=O)NN)cc3c2C1	-1	.	11	98*	16	.
C[C@H]1CCCCO[C@@H](CN(C)Cc2ccc3c(c2)OCO3)[C@@H](C)CN([C@@H](C)CO)C(=O)c2cc(NS(=O)(=O)c3ccccc3)ccc2O1	-1	0	.	.	1[16.7 µM]	3
CCOC(=O)c1cccc(NC(=O)C2CCCN(S(=O)(=O)c3c(C)nn(C)c3C)C2)c1 (stereo not given)	3	-5	.	-2	8	2
Cc1cccc(/C(N)=N/OC(=O)c2ccc3c(c2)OCO3)c1	-8	.	-4	97*	-60	.
CCC(=O)N[C@@H]1CC[C@@H](CC(=O)NCc2ccc(OC)cc2)O[C@@H]1CO	5	-2	.	.	24[16.7 µM]	3
OCC1OC(n2ccc3c(NO)ncnc32)C(O)C1O (stereo not given)	.	-3	-2	.	91*	1
O=C(CSc1c2c(nc3ccccc13)CCC2)N1CCCC1	.	0	2	98*	-6	7
COc1ccc(-n2ccnc(SCC(=O)NCc3ccc(C)cc3)c2=O)cc1Cl	1	2	1	98*	-78	0
Cc1cccc(/C=N/n2c(-c3ccco3)n[nH]c2=S)c1	.	2	.	97*	5	-2
Fc1ccc2cnc(-c3ccccc3)c(-c3cc(C(F)(F)F)cc(C(F)(F)F)c3)c2c1	2	2	.	1	34	0
CCN(CC)c1ccc(CNc2ccc(Br)cn2)cc1	-4	.	0	.	.	.
CC(=O)N(C)C[C@H]1Oc2cc(C3=CCCCC3)ccc2S(=O)(=O)N([C@@H](C)CO)C[C@H]1C	.	-3	.	.	8[16.7 µM]	.
O=C(Cc1ccccn1)NCC[C@H]1CC[C@@H](NC(=O)Nc2ccc(F)cc2)[C@@H](CO)O1	2	1	.	.	-9[16.7 µM]	-4
O=C(C[C@@H]1C[C@@H]2c3cc(NC(=O)Cc4ccncc4)ccc3O[C@@H]2[C@H](CO)O1)NCCc1ccccc1	-2	1	.	.	5[16.7 µM]	0
COc1cccc(C2c3[nH]c4ccccc4c3C[C@H]3C(=O)N(CCCCCO)CC(=O)N23)c1 (stereo not given in full)	-122	6	-2	98*	23	-1
O=C(CCCCC(=O)Nc1ccc(F)cc1)Nc1ccc(F)cc1	-4	-1	-9	8	8	-1
CCN(CC)Cc1c(-c2ccccc2)[nH]c2ccc(C)cc2c1=O	4	.	1	97*	2	.
CCOc1ccc(Cc2n[nH]c(=S)n2Cc2ccccc2)cc1	.	5	1	95*	2	0
Cc1csc(SCC(=O)NCc2ccccc2)n1	.	0	-2	.	-7	-110
CCC(=O)N[C@H]1C=C[C@H](CC(=O)NCC2CCCCC2)O[C@@H]1CO	2	-1	.	.	12[16.7 µM]	4
CN(C)CC(=O)N[C@H]1CC[C@H](CCNC(=O)C2CCC2)O[C@H]1CO	-2	-1	.	.	-23[16.7 µM]	-3
SMILES	PglD inh	F508del corr	NSD2 HMT inh	ALR H2O2 inh	HIV Env fusion	Casp6 inh
Cc1ccc(C(=O)CSc2nnc(-c3cccs3)n2C)o1	.	4	.	49	-8	27
Cc1cc(C)c(C(=O)NC2CCCc3c2cnn3-c2cccc(C)c2C)o1 (stereo not given)	6	8.4*	4	4	.	-7
CCC(=O)NC(c1cc(Cl)c2ccccc2c1O)C(C)C (stereo not given)	6	-4	.	95*	4	2
CN1CCN(C(=O)CCCN2C(=O)/C(=C/c3ccccc3)SC2=S)CC1	6	0	9	3	-17	-13
C[C@@H]1CCCCO[C@H](CN(C)Cc2ccc(C(F)(F)F)cc2)[C@@H](C)CN([C@H](C)CO)C(=O)c2cc(NC(=O)c3ccccc3)ccc2O1	2	2	.	.	9[16.7 µM]	0
COc1ccc(-c2nc(CS(=O)CC(=O)NCC3CCCO3)c(C)o2)cc1 (stereo not given)	2	4	.	98*	19	-1
COc1ccccc1NC(=S)NN=C(C)c1ccccn1	.	8.5*	6	.	36	1
CNC(=O)C[C@H]1CC[C@@H]2[C@H](COc3ccc(NC(=O)Nc4ccc(C)cc4)cc3C(=O)N2C)O1	-4	1	.	.	5[16.7 µM]	1
C[C@@H]1CN([C@@H](C)CO)C(=O)c2cccc(NC(=O)c3ccncc3)c2O[C@H]1CN(C)Cc1ccc(Cl)c(Cl)c1	-1	-4	.	.	30[16.7 µM]	-1
COC(CN(C(=O)CCl)C(C(=O)NC1CCCCC1)c1ccc(C)cc1)OC (stereo not given)	-3	.	-1	97*	-12	.
COc1ccc(N2CCN(CCC3Oc4cc([N+](=O)[O-])ccc4NC3=O)CC2)cc1 (stereo not given)	-4	6	11	86*	1	3
O=C(O)C[C@H]1CC[C@H](NC(=O)Nc2ccccc2)[C@H](CO)O1	-2	-1	.	.	-1[16.7 µM]	-6
C[C@H](CO)N1C[C@H](C)[C@@H](CN(C)C(=O)Nc2ccc(C(F)(F)F)cc2)OCCCC[C@H](C)Oc2ccc(NC(=O)c3ccccc3)cc2C1=O	-3	-4	.	.	61*[16.7 µM]	-1
O=C(O)c1ccc(N(c2ccccc2)c2ccccc2)cc1	1	.	3	99*	.	.
CO[C@@H]1CN(C)C(=O)c2ccc(NC(=O)Nc3cccc(Cl)c3)cc2OC[C@H](C)N(C(=O)Nc2c(C)noc2C)C[C@H]1C	.	1	.	.	.	0
CCCN(CCC)c1ccc(/C=N/NC(=O)CN2CCOCC2)cc1	3	.	1	99*	.	.
Cc1ccc(O)c(-c2cc(C(F)(F)C(F)F)[nH]n2)c1	-2	.	-1	98*	.	.
CN1CCN(C(=O)C[C@@H]2CC[C@@H]3[C@H](COC[C@H](O)CN3S(=O)(=O)c3cccc(Cl)c3)O2)CC1	0	-4	.	.	.	1
CCCN1[C@@H]2c3ccc(-c4ccc(F)cc4)c(=O)n3C[C@H]1[C@H](CO)[C@H]2C(=O)NCC	.	-2	.	.	.	1
O=S(=O)(O)c1cc(Cl)cc(N=Nc2ccc(O)cc2O)c1O	.	.	113*	.	1	77*
O=C(Nc1ccc(NC(=O)c2ccco2)cc1)c1ccco1	-1	-1	21	-14	-420	-1
Cc1cc(Nc2nc3ccccc3nc2Cl)n(-c2ccccc2)n1	1	.	-5	96*	13	.
Cc1cccc(CS(=O)(=O)c2ncc(Cl)c(C(=O)Nc3c(C)cccc3C)n2)c1	-6	4	3	98*	34	11
C[C@H]1Cn2cnc(C(=O)Nc3ccc(CNC(=O)OC(C)(C)C)cc3)c2C(=O)N1	-2	4	.	.	?	-3
Cc1cc(NC(=O)CSc2nc(CCC3CCCC3)nc3ccccc23)no1	-4	.	-3	97*	19	.
Cc1cc(C)nc(N/N=C/c2ccc(N3CCOCC3)cc2)n1	-3	1	1	97*	-5	-1
